Drawing on PubChem BioAssay (Tox21), this text covers Potency for 40 compounds.

Structures are written as SMILES. Values joined by “and” are separate entries in the source; they are usually repeats but may differ in a detail not shown here. Identical values can stand only once. Results filed as inconclusive are left out. Entries that show only a call come without a potency. Active and inactive are the calls of the source. Calls follow the shape of the dose curve; as a rule, active = well fitted inhibition curve with a large enough effect in the repeat runs; inconclusive = weak or mixed curves, or effect the other way; inactive = no such curve, though single readings can be large or run the other way.
Potency is read from the fitted curve at half-maximal effect.

A short description of the experiment: qHTS assay to identify small molecule antagonists of the retinoic acid receptor (RAR) signaling pathway (AID 1159552; also: nearly all actives have a fitted effect of over 50% in size). The note with it: C3RL4 RARE luciferase reporter, retinol-stimulated, 6 h; series mostly up to 92.4 µM. The text has this: National Center for Advancing Translational Sciences [NCATS]
NIH Chemical Genomics Center [NCGC]
U.S. Environmental Protection Agency [EPA]
National Institutes of Environmental Health Sciences [NIEHS]
National Toxicology Program [NTP]
U.S. Food and Drug Administration [FDA]
All-trans Retinoic acid (atRA) is the potent natural metabolite of retinol and plays an important role in normal embryonic development and maintenance of cellular phenotype in adult animals. atRA is the activating ligand for the retinoic acid receptors (RARs) which form heterodimers with retinoid X receptors (RXRs) on the retinoic acid response element (RARE). Through activation of the RAR/RXRs nuclear receptors, atRA regulates the transcription of a large number of protein-coding genes and regulatory RNAs. Intracellular levels of atRA are controlled by the retinol signaling pathway (RSP) that regulates the biosynthesis and catabolism of atRA to maintain physiological levels. Chemicals that interfere with the RSP can cause abnormal intracellular levels of atRA and therefore are potential developmental toxicants. To assess compounds for the potential adverse effect on embryonic development through interfering with retinol signaling, a cell-based RARE luciferase reporter gene assay was used. C3RL4 cell line (OARSA/CFSAN/FDA, Laurel, MD) was used to screen Tox21 10K compound library for identifying inhibitors of the RSP.
Tox21 Assay Protocol Summary:
C3RL4 cells were seeded at 1,000/well in 4 uL of assay medium into white solid 1,536-well tissue culture plates (Greiner Bio-One North America Inc. Monroe, NC) using a Multidrop Combi (Thermo Scientific, Waltham, MA) dispenser. After incubation at 37 C and 5% CO2 for an overnight, 23 nL of compounds dissolved in DMSO, positive control or DMSO only were transferred by a Pintool station (Kalypsys, San Diego, CA). One ul of 1 uM (final concentration) of Retinol was added right after the compound addition by using a Flying Reagent Dispenser (FRD) (Aurora Discovery, San Diego, CA). After 6 hr incubation at 37 C and 5% CO2, 5 uL of Amplite Luciferase reagent (AAT Bioquest Inc. Sunnyvale, CA) was added to each assay plate using an FRD. Luminescence was quantified on a ViewLux plate reader (PerkinElmer, Waltham, MA) after 30 min incubation at room temperature.
Consider `O=c1oc2cc(O)ccc2c2oc3cc(O)ccc3c12`, for which the Potency result is “inactive”.

Take `Nc1ccc(C(=O)O)c(O)c1`: the Potency entry was “inactive”.

On to `O=C1NC(=O)[C@@H]2CC=CC[C@H]12`, for which the Potency result is “inactive”.

Take `CC(=O)OCC=C(C)C`: the Potency entry is “inactive”.

On to `O=C(O)c1cc(O)c2ccccc2c1O`, for which the Potency was 68.6 µM (active).

On to `CC(C)(C)c1csc(-c2cc3cc(OCc4ccccc4CC(=O)O)ccc3o2)n1`, for which the Potency entry is “inactive”.

Turning to `C=C(C)c1cccc(C(=C)C)c1`, the Potency entry is “inactive”.

On to `CC(CO)Oc1ccccc1` (stereo not given), for which the Potency entry is “inactive”.

As for `Cc1cc(-n2nc3ccc(Cl)cc3n2)c(O)c(C(C)(C)C)c1`, the Potency entry is “inactive”.

As for `Cc1cccc2cccnc12`, the Potency result was “inactive”.

As for `Clc1nnc(Cl)c2ccccc12`, the Potency entry was “inactive”.

On to `CC(C)CCOC(=O)/C=C/c1ccccc1`, for which the Potency result is “inactive”.

Take `O=[N+]([O-])c1ccc(O)cc1C(F)(F)F`: the Potency entry was “inactive”.

`Cc1c(F)c(N2CCNC(C)C2)cc2c1c(=O)c(C(=O)O)cn2C1CC1` (stereo not given): the Potency result was “inactive”.

`CCCCNS(=O)(=O)c1ccc(C)cc1`: the Potency result was “inactive”.

As for `COC1=C(OC)C(=O)C(CCCCCCCCCCO)=C(C)C1=O`, the Potency result was “inactive”.

For the compound `O=C(O)CCN(C1(C(=O)NO)CCCC1)S(=O)(=O)c1ccc(Oc2ccc(F)cc2)cc1`, the Potency result was “inactive”.

In the case of `CC(C)(C)c1ccc(C(O)CCCN2CCC(C(O)(c3ccccc3)c3ccccc3)CC2)cc1` (stereo not given), the Potency entry is “inactive”.

With `C#Cc1ccc(-c2ccccc2F)cc1`, the Potency entry is “inactive”.

For `Cc1cc(C(C)(C)C)cc(C)c1CC1=NCCN1`, the Potency result is “inactive”.

For the compound `CCCC(=O)OCCc1ccccc1`, the Potency result was “inactive”.

On to `COC(=O)c1ccccc1OC`, for which the Potency entry was “inactive”.

In the case of `CCOC(=O)Cn1cccc1-c1nc(-c2ccc(OC)cc2)c(-c2ccc(OC)cc2)s1`, the Potency entry is “inactive”.

As to `COc1cc(/C=C/c2ccccc2)oc(=O)c1`, the Potency result is “inactive”.

On to `NC(=S)NC(N)=S`, for which the Potency result is “inactive”.

With `O=C(/C=C/c1ccc(O)c(O)c1)O[C@@H](C(=O)O)[C@@H](OC(=O)/C=C/c1ccc(O)c(O)c1)C(=O)O`, the Potency entry is “inactive”.

For the compound `CCCCCCOC(=O)C(C)CC` (stereo not given), the Potency entry was “inactive”.

For the compound `CC(=O)[C@H]1CC[C@H]2[C@@H]3CCC4=CC(=O)CC[C@]4(C)[C@H]3CC[C@]12C`, the Potency is 48.3 µM (active) and 30.6 µM (active).

With `C1CCC(SSC2CCCCC2)CC1`, the Potency result is “inactive”.

With `FC(F)(F)c1cccc(Cl)c1`, the Potency entry is “inactive”.

With `CC1(C)CC(O)CC(C)(C)N1`, the Potency result is “inactive”.

In the case of `C=C(CC)C(=O)c1ccc(OCC(=O)O)c(Cl)c1Cl`, the Potency is 48.2 µM (active).

On to `CCN(CCN)c1cccc(C)c1`, for which the Potency result is “inactive”.

For the compound `COc1cc(C)ccc1O`, the Potency result was “inactive”.

For the compound `Cc1ccc(C)cc1`, the Potency result was “inactive”.

`CCCCC(CC)CN1CN(CC(CC)CCCC)CC(C)(N)C1` (stereo not given): the Potency entry is “inactive”.

For the compound `Cc1c(C)c([N+](=O)[O-])c(C(C)(C)C)c([N+](=O)[O-])c1C`, the Potency entry was “inactive”.

In the case of `COC(=O)Nc1nc2ccc(C(=O)c3ccccc3)cc2[nH]1`, the Potency entry was “inactive”.

For `Cc1ccc(-c2ccccc2)cc1`, the Potency entry was “inactive”.

Consider `CN(C)c1ccc(C(=C2C=CC(=[N+](C)C)C=C2)c2ccc(N(C)C)cc2)cc1`, for which the Potency is 7.66 µM (active) and 2.17 µM (active) and 3.76 µM (active).
